Assay [1] concerns TRPC4 beta (transient receptor potential cation channel C4), mouse. Nature of the assay: activators of mouse TRPC4 channel, confirmation, cell-based, Fluo4 calcium, HEK293 TRPC4beta/mu-opioid, duplicates, 10 µM (AID 2426;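 active means fluorescence ratio normalized to control raised more than 50% in primary screen plus both repeat runs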;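 on activation: percent rise of integrated ratio over buffer wells lacking compound which define 0%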). The following applies: Fluo4 calcium fluorescence, at 10 µM; stronger effect = higher value.
Assay [2] relates to transient receptor potential cation channel C4 beta (TRPC4), mouse. Nature of the assay: activators of mouse TRPC4 channel, confirmation, cell-based, second round, Fluo4, HEK293 TRPC4beta/mu-opioid, 1 µM (AID 2461;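 active means primary screen active and over 50% activation in each of two duplicate runs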;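 on activation: 0% = wells without test compound as baseline of integrated fluorescence ratio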). The following applies: Fluo4 calcium fluorescence, at 1 µM; stronger effect = higher value.
Assay [3] concerns TRPC4 (transient receptor potential cation channel C4 beta), mouse. Nature of the assay: positive allosteric modulators of mouse TRPC4, confirmation, cell-based, second round, Fluo-4, HEK293 TRPC4beta/mu-opioid, 1 µM (AID 2554;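 active means primary screen hit whose fluorescence ratio, in both repeats, exceeds the weak agonist control mean by 3 SD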). The following applies: DAMGO EC20, Fluo-4 calcium flux, at 1 µM; stronger effect = higher value.
Assay [4] concerns TRPC4 beta (transient receptor potential cation channel C4), mouse. As to the kind of experiment: positive allosteric modulators of mouse TRPC4, confirmation, cell-based, Fluo-4, HEK293 TRPC4beta/mu-opioid (AID 2555). Particulars: DAMGO EC20, Fluo-4 calcium flux, at 10 µM; stronger effect = higher value.
Assay [5] deals with Short transient receptor potential channel 4 (Mus musculus) (UniProt Q9QUQ5). Nature of the assay: inhibitors of mouse TRPC4 channel, confirmation, cell-based, Fluo4, HEK293 TRPC4beta/mu-opioid (AID 2636;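 active means calcium signal cut by more than 3 SD below the full-agonist control yet still positive, in both repeats and the earlier primary screen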). The following applies: DAMGO, Fluo4 calcium flux, at 10 µM; stronger effect = higher value.
Assay [6] shares this target. As to the kind of experiment: inhibitors of mouse TRPC4 channel, confirmation, cell-based, second round, Fluo4, HEK293 TRPC4beta/mu-opioid, 1 µM (AID 2637;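 active means calcium signal ratio cut to more than 3 SD under the fully stimulated control mean yet still positive, in both repeats and the primary screen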). The following applies: Fluo4 calcium flux, DAMGO, at 1 µM; stronger effect = higher value.
For assay [7] the target is unchanged. Nature of the assay: TRPC4 positive allosteric modulators, dose response, cell-based, HEK293 TRPC4/mu-opioid, Fluo-4 calcium, EC20 DAMGO (AID 434941;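 active means earlier screen potentiator hit that boosts the TRPC4 ion channel at some dose, with a dose response; inactive means no potentiation, no dose response, or not a prior hit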;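 further: calcium entry triggered by an EC20 dose of DAMGO at the co-expressed mu-opioid receptor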).
For assay [8] the target is unchanged. As to the kind of experiment: mouse TRPC4 channel inhibitors, dose response, cell-based, HEK293 TRPC4/mu-opioid, Fluo-4 calcium (AID 434942;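 active means primary screen inhibitor hit that blocks the TRPC4 channel at some tested dose, yielding a dose curve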).
The target in assay [9] is Short transient receptor potential channel 6 (Mus musculus) (UniProt Q61143). Nature of the assay: inhibition of mouse TRPC6 channel, confirmation, selectivity assay for TRPC4 inhibitor project, cell-based, HEK293, membrane potential dye, duplicate (AID 434948;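 active means active in primary screen and both duplicates, each dropping signal beyond three positive-control SD with fluorescence still positive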). The following applies: HEK293 TRPC6, membrane potential dye fluorescence, at 10 µM, stimulated with maximal-effect acetylcholine; stronger effect = higher value.

The target is the same in assay [10]. Nature of the assay: activation of mouse TRPC6 channel, confirmation, selectivity assay for TRPC4 activator project, cell-based, HEK293, membrane potential dye, duplicate (AID 434950;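 active means membrane potential signal rise above negative control mean plus 3 SD in both duplicates, also active in the earlier TRPC4 screen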;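 on activation: 0% = buffer only wells and 100% = acetylcholine maximal-effect wells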). Particulars: HEK293 TRPC6, membrane potential fluorescence, at 10 µM; stronger effect = higher value.
For assay [11] the target is unchanged. As to the kind of experiment: TRPC6 potentiation by TRPC4 potentiator hits, confirmation, selectivity assay for TRPC4 potentiator project, HEK293 cells, membrane potential dye, duplicate (AID 434952;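 active means compound raising the membrane signal above positive-control mean plus 3 SD in both repeats, and a primary screen hit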). Particulars: HEK293 TRPC6, membrane potential dye fluorescence, at 10 µM, maximal acetylcholine added after compound; stronger effect = higher value.
The target of assay [12] is Short transient receptor potential channel 4 (Mus musculus) (UniProt Q9QUQ5). As to the kind of experiment: calcium flux activators in TRPC4/5HT1a cells, counter-screen for TRPC4 activator project, cell-based, second counter screen, HEK293 TRPC4/5HT1a, Fluo-4 (AID 434977;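 active means calcium signal rise above buffer-control mean plus 5 SD in both duplicates, and also a hit in the primary screen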;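 on activation: plate controls were assay buffer for no effect and maximal serotonin response for full effect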). Particulars: Fluo-4 calcium flux, at 10 µM; stronger effect = higher value.
Assay [13] is described as follows: calcium flux inhibitors in TRPC4/5HT1a cells, confirmation, counter-screen for TRPC4 inhibitor project, cell-based, second counter screen, HEK293 TRPC4/5HT1a, Fluo-4 (AID 434978;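 active means primary screen active whose calcium signal fell more than 3 SD beyond the full-serotonin control mean in both duplicate plates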;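 on outcome: serotonin given first at submaximal then at maximal dose after compound preincubation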). Particulars: Fluo-4 calcium flux, at 10 µM, serotonin added to trigger calcium flux; stronger effect = higher value.
Assay [14] deals with TRPC4 (mouse), co-expressed with 5HT1a in HEK293. Nature of the assay: calcium flux potentiators in TRPC4/5HT1a cells, confirmation, counter-screen for TRPC4 potentiator project, cell-based, second counter screen, HEK293 TRPC4/5HT1a, Fluo-4 (AID 434979;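 active means signal rise over 3 SD above mean of control wells given weak agonist, in both repeats and first screen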). Particulars: Fluo-4 calcium flux, at 10 µM, serotonin added at its EC20 dose; stronger effect = higher value.
A short description of assay [15]: calcium flux activation in mu-opioid HEK293 cells, confirmation, counter-screen for TRPC4 activator project, cell-based, HEK293 mu-opioid receptor line (AID 449723;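 active means hit in primary screen, with calcium signal over 5 SD above buffer well mean in both duplicates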;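 further: counter screen cells carry the mu-opioid receptor alone and lack TRPC4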). The following applies: Fluo-4 calcium fluorescence, at 10 µM; stronger effect = higher value.
Assay [16] in a line: calcium flux enhancement in mu-opioid HEK293 cells, confirmation, counter-screen for TRPC4 allosteric potentiator project, cell-based, HEK293 mu-opioid receptor line (AID 449724;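 active means calcium signal rise more than 3 SD above the low-dose agonist control mean, in both duplicate plates and the primary screen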;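 further: HEK293 cells carrying mu-opioid receptor only with no TRPC4 channel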). Particulars: Fluo-4 calcium flux, at 10 µM, compound added before EC20 DAMGO stimulus; stronger effect = higher value.

Structures are written as SMILES. For part of these data: Results with a measured potency or affinity are listed apart. The source made the active and inactive calls.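 How the source made its calls, unless noted: active means primary screen hit whose calcium fluorescence ratio, in both repeats, exceeds the weak agonist control mean by 3 SD; inactive means the rest.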

Chain of Short transient receptor potential channel 6 (Mus musculus) (Q61143 whole entry, looked up): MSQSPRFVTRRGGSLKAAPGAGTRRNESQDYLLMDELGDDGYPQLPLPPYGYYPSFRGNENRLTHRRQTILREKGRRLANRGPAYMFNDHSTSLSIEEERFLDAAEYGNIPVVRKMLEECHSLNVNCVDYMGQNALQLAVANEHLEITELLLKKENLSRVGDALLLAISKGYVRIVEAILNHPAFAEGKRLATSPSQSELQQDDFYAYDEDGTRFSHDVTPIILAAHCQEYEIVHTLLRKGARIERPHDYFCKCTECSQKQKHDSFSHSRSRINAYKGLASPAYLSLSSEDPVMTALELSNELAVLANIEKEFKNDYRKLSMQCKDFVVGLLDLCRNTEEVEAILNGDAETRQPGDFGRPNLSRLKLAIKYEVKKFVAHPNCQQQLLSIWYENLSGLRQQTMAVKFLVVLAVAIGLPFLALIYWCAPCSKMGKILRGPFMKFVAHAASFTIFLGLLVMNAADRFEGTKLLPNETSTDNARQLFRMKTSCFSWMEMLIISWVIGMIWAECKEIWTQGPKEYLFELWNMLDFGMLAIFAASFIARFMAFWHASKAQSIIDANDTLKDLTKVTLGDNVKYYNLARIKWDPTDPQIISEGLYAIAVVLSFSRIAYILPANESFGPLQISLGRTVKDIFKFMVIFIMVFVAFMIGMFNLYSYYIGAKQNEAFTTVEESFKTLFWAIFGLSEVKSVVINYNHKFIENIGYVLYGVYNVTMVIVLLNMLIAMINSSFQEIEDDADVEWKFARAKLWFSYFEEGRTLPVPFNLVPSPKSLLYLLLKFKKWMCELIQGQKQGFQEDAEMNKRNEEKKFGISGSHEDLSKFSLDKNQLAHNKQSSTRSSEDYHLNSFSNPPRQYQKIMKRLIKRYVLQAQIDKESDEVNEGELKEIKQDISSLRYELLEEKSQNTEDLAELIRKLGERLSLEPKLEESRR
Chain of Short transient receptor potential channel 4 (Mus musculus) (Q9QUQ5 whole entry, looked up): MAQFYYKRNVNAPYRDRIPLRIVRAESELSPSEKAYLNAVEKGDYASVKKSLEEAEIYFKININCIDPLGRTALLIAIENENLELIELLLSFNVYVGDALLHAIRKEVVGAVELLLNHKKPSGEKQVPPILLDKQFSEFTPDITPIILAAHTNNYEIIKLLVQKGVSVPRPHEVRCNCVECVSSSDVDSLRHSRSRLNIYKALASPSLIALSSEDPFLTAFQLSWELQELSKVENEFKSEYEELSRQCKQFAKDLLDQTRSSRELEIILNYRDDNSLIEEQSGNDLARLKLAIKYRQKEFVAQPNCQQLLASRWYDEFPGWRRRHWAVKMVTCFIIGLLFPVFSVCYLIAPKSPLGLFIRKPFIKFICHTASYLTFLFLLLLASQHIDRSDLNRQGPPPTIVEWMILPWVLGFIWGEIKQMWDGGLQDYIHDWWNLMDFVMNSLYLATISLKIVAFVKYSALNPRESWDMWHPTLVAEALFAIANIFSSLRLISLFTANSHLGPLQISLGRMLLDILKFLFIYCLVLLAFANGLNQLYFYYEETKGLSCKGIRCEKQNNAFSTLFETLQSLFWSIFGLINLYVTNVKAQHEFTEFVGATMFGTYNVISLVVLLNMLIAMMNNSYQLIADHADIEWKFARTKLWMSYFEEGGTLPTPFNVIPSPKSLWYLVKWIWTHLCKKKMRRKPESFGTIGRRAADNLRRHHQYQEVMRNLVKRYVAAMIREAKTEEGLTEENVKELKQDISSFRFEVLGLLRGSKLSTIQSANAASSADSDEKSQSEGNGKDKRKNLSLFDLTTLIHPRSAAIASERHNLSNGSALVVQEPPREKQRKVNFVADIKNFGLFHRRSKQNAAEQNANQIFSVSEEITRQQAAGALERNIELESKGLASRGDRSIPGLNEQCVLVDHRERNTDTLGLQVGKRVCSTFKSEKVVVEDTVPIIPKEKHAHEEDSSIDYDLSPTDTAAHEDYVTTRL

On to `Cc1cccc(NC(=S)NCC(c2cccnc2)N(C)C)c1` (stereo not given), for which the activation in [1] is 87% (active); in assay [2], 115% (active); in assay [10] it was 33.5% (active). Moreover, the outcome in assay [3], in [4], in [5], in assay [6], in [7] and in [8] was inactive. Also, the result in assay [9], in assay [11], in assay [12], in assay [13], in assay [14] and in assay [15] was inactive. Also, the outcome in assay [16] was inactive.
In the case of `Cc1cc(OCCCn2ccnc2)cc(C)c1Cl`, the activation in [1] is 67% (active); in assay [10] it was 47.5% (active); in [12], 15.8% (active). The outcome in assay [2], in assay [3], in assay [4], in [5], in [6] and in assay [7] was inactive. For the same compound, the outcome in assay [8], in assay [9], in [11], in [13], in assay [14] and in assay [15] was inactive. In addition, the outcome in assay [16] was inactive.
With `COc1cc(OC)cc(C(=O)NCCCN2CCN(CCCNC(=O)c3cc(OC)cc(OC)c3)CC2)c1`, the activation is 121% (active) in assay [1], 94% (active) in assay [2], 31.5% (active) in assay [10] and 30.4% (active) in assay [12]. The result in [3], in assay [4], in assay [5], in assay [6], in assay [7] and in [8] was inactive. Also, the compound was called inactive in [9], in [11], in assay [13], in [14], in assay [15] and in assay [16].
Turning to `Cc1cc(OCCCCn2ccnc2)cc(C)c1Cl`, the activation in assay [1] is 102% (active); in [10], 50% (active); in assay [12], 20.1% (active). In addition, the outcome in assay [2], in assay [3], in [4], in [5], in assay [6] and in assay [7] was inactive. Also, the result in [8], in assay [9], in assay [11], in [13], in assay [14] and in assay [15] was inactive. The result in assay [16] was inactive.
For `NCCCn1c(C(=O)c2cc(Cl)c(N)c(Cl)c2)c2ccccc2[n+]1[O-]`, the figures for the activation in [1], in assay [2] and in assay [12] were 179% (active), 103% (active) and 67.1% (active), respectively. Further, the outcome in assay [3], in assay [4], in assay [6], in [7], in assay [8] and in assay [9] was inactive. In addition, the call in assay [10], in assay [11], in [14], in assay [15] and in assay [16] was inactive. Moreover, the results for the inhibition in assay [5] and in assay [13] were 83% (active) and 14% (active), respectively.
Regarding `CCOC(=O)C1(CCOc2ccccc2)CCN(Cc2ccc3c(c2)OCCO3)CC1`, the outcome in assay [1], in assay [2], in [3], in [4], in assay [5] and in assay [6] was inactive. For the same compound, the outcome in [7], in assay [8], in assay [9], in assay [11], in assay [12] and in assay [13] was inactive. The outcome in assay [14], in [15] and in [16] was inactive. Besides, the activation in assay [10] is 74.5% (active).
For the compound `O=C1/C(=C\c2cc(Cl)c(O)c(Cl)c2)SC(=S)N1Cc1ccccc1`, the activation in [1] was 118% (active); in [10], 1320% (active); in [12], 105% (active); in assay [15] it was 248% (active); in assay [16], 3240% (active). The result in assay [2], in assay [3], in assay [5], in assay [6], in assay [7] and in assay [8] was inactive. The compound was called inactive in assay [9] and in assay [13]. In addition, the potentiation in assay [4] was 43% (active); in assay [14] it was 27.4% (active). For the same compound, in assay [11], the potentiation, percent of control is 640% (active).
In the case of `CC(C)(C)c1ccccc1NC(=O)NC1CCN(Cc2c(F)cccc2Cl)CC1`, the activation was 121% (active) in [1], 36% (active) in assay [10] and 71.5% (active) in [12]. Also, the outcome in assay [2], in [3], in [4], in assay [5], in [6] and in assay [7] was inactive. The outcome in assay [8], in assay [9], in [11], in assay [13], in [14] and in assay [15] was inactive. Also, the result in assay [16] was inactive.
`CCCCC(c1nnnn1CC1CCCO1)N1CCN(c2nc3ccccc3s2)CC1` (stereo not given): the activation is 88% (active) in [1], 60.5% (active) in [10] and 12.7% (active) in assay [12]. Also, the outcome in assay [2], in assay [3], in assay [4], in assay [5], in [6] and in assay [7] was inactive. Besides, the outcome in [8], in assay [9], in assay [11], in [13], in [14] and in assay [15] was inactive. Moreover, in [16], the outcome was inactive.
For `Cc1sc2ncnc(NCC(C)(C)N3CCOCC3)c2c1C`, the activation in [1] is 178% (active); in assay [2] it was 109% (active); in assay [12], 62.7% (active). For the same compound, the outcome in assay [3], in assay [4], in [5], in assay [6], in assay [7] and in assay [8] was inactive. Further, the compound was classed as inactive in assay [9], in assay [10], in [11], in assay [13], in assay [14] and in assay [15]. Moreover, the result in assay [16] was inactive.
Turning to `Cc1cc(NC(=O)c2cnn3cccnc23)nn1CC(=O)Nc1cccnc1`, the result in [1], in [2], in assay [5], in [6], in assay [7] and in [8] was inactive. In addition, the call in [9], in assay [10], in assay [11], in assay [12], in [13] and in assay [15] was inactive. Further, the result in [16] was inactive. Also, the values for the potentiation in [3], in assay [4] and in [14] were 22% (active), 109% (active) and 72.1% (active), respectively.
As to `O=C(COc1ccccc1)NNC(=S)NC(=O)c1ccc(Cl)cc1Cl`, the activation in [1] is 63% (active); in [12], 44.7% (active). Moreover, the result in assay [2], in assay [3], in [4], in assay [5], in assay [6] and in assay [7] was inactive. The result in assay [8], in [9], in [10], in assay [11], in [13] and in assay [14] was inactive. For the same compound, the result in assay [15] and in assay [16] was inactive.
In the case of `COC(=O)[C@@]1(Cc2ccc(F)cc2)[C@H]2c3cc(C(=O)N(C)C)n(CCc4ccccn4)c3C[C@H]2CN1C(=O)c1ccccc1`, the activation in assay [1] is 136% (active); in [10] it was 54% (active). Also, the result in assay [2], in [3], in [4], in assay [5], in assay [6] and in assay [7] was inactive. Also, the outcome in assay [8], in assay [9], in assay [11], in assay [12], in [13] and in [14] was inactive. In addition, the outcome in assay [15] and in assay [16] was inactive.
As to `CCOC(=O)C1(CCc2ccccc2)CCN(Cc2c(O)cccc2OC)CC1`, the activation is 83% (active) in assay [1] and 92.5% (active) in assay [10]. In addition, the outcome in assay [2], in [3], in [4], in assay [5], in assay [6] and in assay [7] was inactive. Also, the outcome in assay [8], in assay [9], in [11], in assay [12], in [13] and in [14] was inactive. Besides, the result in assay [15] and in assay [16] was inactive.
Turning to `COc1ccc(/C=C/CN2CCCC(C(=O)c3ccc(OC)c(F)c3)C2)cc1` (stereo not given), the result in assay [1], in assay [2], in assay [3], in assay [4], in assay [5] and in assay [6] was inactive. Also, the result in [7], in assay [8], in assay [9], in assay [11], in assay [12] and in assay [13] was inactive. The outcome in assay [14], in assay [15] and in [16] was inactive. Further, the activation in assay [10] is 33% (active).

Values taken from PubChem BioAssay.
